# Tested on: Plasmodium falciparum NF54-HGL (transmission to Anopheles stephensi)
# Experiment: percentage of barcode signal found in uninfected mosquitoes (transmission-blocking activity); higher = stronger blocking of transmission to mosquito, active = 80 or more
# Conditions: 10 µM; gametocyte preincubation time 24 h; readout time post-feed 8 days
# Experimental: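 The mixture was fed to Anopheles stephensi in 96-well plates as blood meals tagged with DNA-barcoded Asaia bacteria. Eight days later, mosquitoes were classed infected or uninfected by luminescence (mean + 5 SD of unfed controls). Barcodes were quantified by Luminex MagPlex-TAG in the pooled uninfected and infected Asaia cultures, background-corrected, and the score is % of barcode signal in uninfected mosquitoes = 100*Iu/(Iu+Ii).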
row,Structure (SMILES),percentage of barcode signal found in uninfected mosquitoes
1,Cc1ncc(-c2ccnc(Nc3ccc(S(C)(=O)=O)cc3)n2)n1C(C)C,82.6% (active)
2,Cc1nc(-c2ccccn2)nc(NCCc2ccc(S(C)(=O)=O)cc2)c1Cl,67% (inactive)
3,Cc1ccc2oc(-c3cc(NC(=O)Cc4ccccc4)ccc3Cl)nc2c1,24% (inactive)
4,CC(C)N=c1cc2n(-c3ccc(Cl)cc3)c3ccccc3nc-2cc1Nc1ccc(Cl)cc1,99.3% (active)
5,CC[C@@H]([C@H](C)O)n1ncn(-c2ccc(N3CCN(c4ccc(OC[C@@H]5CO[C@@](Cn6cncn6)(c6ccc(F)cc6F)C5)cc4)CC3)cc2)c1=O,42.4% (inactive)
6,O=C1COCc2ccc(Br)cc2N1Cc1ccc(C(F)(F)F)cc1,22.4% (inactive)
7,O=C(c1cc2ccccc2o1)N1CCN(Cc2ccc3c(c2)OCO3)CC1,0.553% (inactive)
8,CNC1C(OC2C(OC3C(O)C(O)C(NC(=N)N)C(O)C3NC(=N)N)OC(C)C2(O)C=O)OC(CO)C(O)C1O (configuration not stated),47% (inactive)
9,COC(=O)Nc1nc2cc(C(=O)c3ccccc3)ccc2[nH]1,42.3% (inactive)
10,COc1cccc(OCC(=O)c2ccc(Br)cc2)c1,13.7% (inactive)
11,CC(C(=O)Nc1ccc2oc(-c3ccncc3)nc2c1)c1ccccc1 (configuration not stated),-6.05% (inactive)
12,COc1ccc(-c2cnc3ccc(NCc4ccc(S(N)(=O)=O)cc4)nn23)cn1,68.2% (inactive)
13,CCOC(=O)NC(=O)c1ccsc1NC(=O)c1nc2ccccc2s1,-0.298% (inactive)
14,CC(C)(C)C1CCC(CC2=C(O)C(=O)c3ccccc3C2=O)CC1 (configuration not stated),83.7% (active)
15,O=C(NC1CC1)c1ccc(N2CCC(Cc3ccccc3)CC2)nc1,77.8% (inactive)
16,COc1ccc(-c2cnc3ccc(N4CCCC4)nn23)cc1OC,75.3% (inactive)
17,O=C(Nc1ccnc(-c2cccnc2)n1)c1cc(C(F)(F)F)cc(C(F)(F)F)c1,46.9% (inactive)
18,COC(=O)c1ccc(F)cc1NS(=O)(=O)c1cccc(-c2cnn(Cc3ccccc3)c2)c1,31.1% (inactive)
19,Nc1ncnc2c1ncn2[C@@H]1O[C@H](COS(=O)(=O)NC(=O)c2ccccc2O)[C@@H](O)[C@H]1O,-0.124% (inactive)
20,Nc1nccc2ccc(-c3ccc4nccn4c3)cc12,92.9% (active)
21,N#Cc1nc(-c2ccccc2F)oc1NCCc1ccccc1,1.26% (inactive)
22,COc1ccc(C2=NN(C3CCCCCC3)C(=O)C2(C)C)cc1OCCCCOc1ccc(-c2nn[nH]n2)cc1,7.2% (inactive)
23,CC(C)n1ncc2c(C(=O)NCC(c3cccs3)N3CCOCC3)cc(-c3ccccc3)nc21 (configuration not stated),29.6% (inactive)
24,Cc1cc(C)cc(COc2ccc3c(C)c(CCC(=O)O)c(=O)oc3c2C)c1,1.73% (inactive)

# Same assay, conditions: 20 µM; gametocyte preincubation time 24 h; readout time post-feed 8 days
row,Structure (SMILES),percentage of barcode signal found in uninfected mosquitoes
1,CC(C)(C)n1nc(Cc2ccc(F)c(Cl)c2)c2c(N)ncnc21,10.3% (inactive)
2,Clc1ccc(CN2CCN(C3=NCCN3)CC2)cc1Cl,4.45% (inactive)
3,COc1cccc(NC(=O)c2c(NC(=O)c3cccnc3)sc3c2CCC3)c1,34.2% (inactive)
4,CCCCc1ccc(C(=O)Nc2nccc3ccccc23)nc1,48.5% (inactive)
5,CC(c1cc(Cl)cc(Cl)c1)N(C)c1ncc2c(N)nc(N)nc2n1 (configuration not stated),0.441% (inactive)
6,CCCn1c(NC(=O)c2ccc3ccccc3n2)nc2ccccc21,56.6% (inactive)
7,CCc1ccc(C(NCc2nc(N)nc(N(C)C)n2)C(C)C)cc1 (configuration not stated),54.2% (inactive)
8,O=C(NCCN1CCCC1)c1cc(NCCN2CCOCC2)nc2ccc(Cl)cc12,88% (active)
9,Cc1cc(Cl)c(S(=O)(=O)N2CCCC2)cc1OCC(=O)NC1CCCCC1,1.74% (inactive)
10,O=C(Nc1cnc2ccccc2c1)c1cccc(-n2cnnn2)c1,21.3% (inactive)
11,Cc1cc(C)nc(-n2nc(C)cc2Nc2ccccc2)n1,80.5% (active)
12,CCn1ncc2c(NC3CCOCC3)c(CNC(=O)c3ccnn3C)c(C)nc21,91.2% (active)
13,Cc1nn(C)cc1C(C)Nc1nncc(-c2ccc(C(F)(F)F)cc2)n1 (configuration not stated),89.3% (active)
